Assay results from the supplement of paper PMC3724861.
Only a selection was taken, and hits are over-represented in it overall. How many sequences the whole screen found active is unknown.

Each sequence was assayed on T1, Caupolican (Caup) homeodomain DNA-binding domain (assay: PBM E-score (8-mer, recovered from the published 9-mer minima) (E-score (dimensionless, -0.5 to 0.5)); Drosophila protein; higher = stronger relative binding preference, active = 0.31 or more).
T1 sequence: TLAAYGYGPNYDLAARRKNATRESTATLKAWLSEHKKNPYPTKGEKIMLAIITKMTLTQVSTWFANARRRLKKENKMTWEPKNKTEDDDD
Experimental: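 Protein binding microarray (PBM): in vitro transcribed/translated Caupolican (Caup) homeodomain DNA-binding domain (residues 214-303) applied at 100 nM to a universal 8-mer PBM array (Agilent AMADID 015681). The 8-mer enrichment score (E-score, range -0.5 to 0.5) was computed, and each 9-mer score is the minimum E-score of its two constituent 8-mers. The E-score is the same for a 9-mer and its reverse complement; 0.31 is the stated binding threshold.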

Sequence	PBM E-score
ACTTGTTG	0.29 (inactive)
ACTAGAGC	-0.0268 (inactive)
GCCCCTCA	-0.223 (inactive)
CACTCCCC	-0.125 (inactive)
CAAATGTA	0.294 (inactive)
ACAAGGAT	0.315 (active)
GTGGCGAA	-0.0979 (inactive)
CTAGACAA	0.0936 (inactive)
TATCTAGA	0.0449 (inactive)
CCTGTACC	0.11 (inactive)
ATCACTAG	0.138 (inactive)
CGAAGTCC	-0.149 (inactive)
ACATCAAG	0.227 (inactive)
CGCGTACC	-0.0687 (inactive)
ACCTCAAA	-0.032 (inactive)
ATGGTATC	0.109 (inactive)
CTGTTAGC	-0.0813 (inactive)
CGCATGTA	0.352 (active)
TAGAAATA	0.1 (inactive)
AAATGACG	0.171 (inactive)
ACACATAA	0.291 (inactive)
ACATACAG	0.247 (inactive)
ATTGTCCA	0.1 (inactive)
CAGTTCTA	0.0212 (inactive)

Sequence	PBM E-score
CACAAGGA	0.109 (inactive)
GCATGCGC	-0.104 (inactive)
GCTTGTCA	0.352 (active)
CTGTCAAG	-0.017 (inactive)
AGTCCGGG	-0.154 (inactive)
ACGTGTCG	0.301 (inactive)
ACGAACAT	0.349 (active)
TATGTCGA	0.323 (active)
GTACCGTA	0.0122 (inactive)
GGGTAACA	0.216 (inactive)
GGTAGCGA	-0.0452 (inactive)
AGGTACTG	0.0558 (inactive)
CTGAAATA	0.0494 (inactive)
AAAACAAT	0.177 (inactive)
AACCTATT	0.0185 (inactive)
AAACATCC	0.258 (inactive)
GGCAAGCA	-0.119 (inactive)
GTATACTA	0.16 (inactive)
GTGAACAC	0.256 (inactive)
ACAGGCGC	-0.0681 (inactive)
GTGACCTA	0.0131 (inactive)
ATCCTTCG	-0.116 (inactive)
GTCAACGA	0.118 (inactive)
AGTACACG	0.376 (active)

Sequence	PBM E-score
TACTGCAA	0.125 (inactive)
CTTACATC	0.296 (inactive)
ATAACATA	0.356 (active)
GAAACCCA	0.0044 (inactive)
AGCGTGTA	0.355 (active)
GTCAACAC	0.175 (inactive)
GCTACAAC	0.169 (inactive)
ACAAGAAC	0.316 (active)
CTAGAGCA	-0.132 (inactive)
CCATGTAC	0.411 (active)
AACATGAT	≥ 0.424 (active)
ACAACACA	≥ 0.395 (active)
ATCTAGTG	0.0489 (inactive)
ACATGGCA	0.307 (inactive)
CATGTTCG	0.399 (active)
TCGCAACA	0.0932 (inactive)
ACTGTACC	0.107 (inactive)
AACCGGGA	-0.0571 (inactive)
AGGAAGAA	-0.0327 (inactive)
ACTACAGC	0.149 (inactive)
CACAAGAC	0.0913 (inactive)
GCATGTGA	0.176 (inactive)
CCAACATC	0.113 (inactive)
ATATATTC	0.192 (inactive)

Sequence	PBM E-score
GTATGTTA	0.321 (active)
ATCGAAAC	-0.0231 (inactive)
CCTTGTCC	0.171 (inactive)
ATTACACC	0.259 (inactive)
ATGTATAA	0.344 (active)
ATGACACC	0.266 (inactive)
AGCTTGTA	0.368 (active)
CTCGTCAA	0.0256 (inactive)
TCATGGAA	0.0375 (inactive)
GCGTTACA	0.198 (inactive)
GTATGAGA	0.0966 (inactive)
GTTTGTAA	0.198 (inactive)
CTCATGCA	0.042 (inactive)
AACTTGTC	0.27 (inactive)
CTGTCAAC	0.186 (inactive)
GTGATGAA	0.0845 (inactive)
GTGTTGTA	0.395 (active)
GGATATCA	0.0642 (inactive)
ATATTACG	0.16 (inactive)
ATATAACC	0.0533 (inactive)
AGTATCAA	0.148 (inactive)
ACGTGGTA	0.132 (inactive)
AACACGCT	0.267 (inactive)
AAACATCT	0.215 (inactive)

Sequence	PBM E-score
ACGTACAA	0.288 (inactive)
TGAGGGCA	-0.108 (inactive)
AGGGCCGC	-0.251 (inactive)
GTAGGCAC	-0.096 (inactive)
AGGTCTCA	-0.08 (inactive)
AGTAACAA	0.266 (inactive)
CAAGAGAG	-0.0747 (inactive)
ATTGTTCA	0.184 (inactive)
TATGAACA	0.286 (inactive)
ATGTTTAG	0.284 (inactive)
ATGTTGAC	0.322 (active)
ACTGTAAG	0.147 (inactive)
TAATAACA	0.319 (active)
GCGTACAC	0.217 (inactive)
TAATGTGA	0.141 (inactive)
AACAAATG	0.174 (inactive)
CACATCGA	0.0459 (inactive)
AGCAACAA	0.182 (inactive)
ACCCAACT	-0.0182 (inactive)
TAACTACA	0.348 (active)
TACAAGAA	0.351 (active)
CCGGACGG	-0.297 (inactive)
GTTTCAAA	0.0987 (inactive)
CCAAGATA	0.106 (inactive)

Sequence	PBM E-score
AGCTCATC	-0.167 (inactive)
AGAACACA	≥ 0.317 (active)
AGTGTACG	0.152 (inactive)
CTACATTC	0.119 (inactive)
ACAAGCAA	0.341 (active)
CGTTATAC	0.0592 (inactive)
CTGTTACA	0.33 (active)
GCCCTGCA	-0.173 (inactive)
CCGACAAC	0.198 (inactive)
CCACAACA	0.142 (inactive)
CCTGTTCC	0.0821 (inactive)
TATAGAAA	0.118 (inactive)
ATACATAA	0.348 (active)
AGCATACA	0.202 (inactive)
AGGTCAAA	-0.0266 (inactive)
CGGCTTAG	-0.235 (inactive)
ATCGTGTG	0.149 (inactive)
AGGGTTGG	-0.0294 (inactive)
ATTACTAC	0.293 (inactive)
ATTAACAC	0.326 (active)
CGAACACA	0.167 (inactive)
GGTGTTAA	0.18 (inactive)
GTCATGAA	0.0353 (inactive)
AACAATGA	0.244 (inactive)

Sequence	PBM E-score
ACACGTCA	0.325 (active)
CGTCAACA	0.0802 (inactive)
ATGTACTG	0.339 (active)
GATGACAC	0.219 (inactive)
TATATACA	0.355 (active)
GCACACAC	0.0659 (inactive)
CAACATGG	0.295 (inactive)
GATATTGA	0.0675 (inactive)
ATAACAAG	≥ 0.373 (active)
ACGTCAAT	-0.00307 (inactive)
AACACACA	≥ 0.313 (active)
ACAACCTC	0.169 (inactive)
ACGCTGAG	-0.175 (inactive)
CCTGTAAC	0.176 (inactive)
AACGACAT	0.358 (active)
ACCAGCTG	-0.0781 (inactive)
CCTTAAGG	-0.154 (inactive)
GCATGGTA	0.166 (inactive)
ACATCATC	0.251 (inactive)
ATGATGTA	≥ 0.383 (active)
CTATTAGC	0.0355 (inactive)
ATGTAGCC	0.145 (inactive)
CTGTACAC	0.284 (inactive)
GGCAAGTA	0.101 (inactive)

Sequence	PBM E-score
ACGACATC	0.26 (inactive)
ACCTGGAC	-0.0342 (inactive)
TACTAACA	0.253 (inactive)
CAGGTACG	-0.00719 (inactive)
ACACCTCT	0.111 (inactive)
ACGGACCC	-0.139 (inactive)
ATACTACA	0.364 (active)
AGATGTAT	0.29 (inactive)
CAAACACG	0.315 (active)
ACGTACAC	0.333 (active)
AAGGATGT	0.185 (inactive)
ACAAATCC	0.179 (inactive)
ATATACAA	≥ 0.355 (active)
ACATAAAA	0.221 (inactive)
CGCATGTC	0.348 (active)
CTATTGTC	0.0455 (inactive)
AACATAAT	≥ 0.327 (active)
TGCACGCA	-0.0359 (inactive)
CACTCTAC	0.101 (inactive)
GAGTAACA	0.206 (inactive)
TGGTACAA	0.358 (active)
GCAACGCC	-0.0458 (inactive)
CATGTTCA	0.396 (active)
ACCTGTAG	0.0685 (inactive)

Sequence	PBM E-score
CCGGTAAC	-0.0103 (inactive)
ACCATCAT	0.0686 (inactive)
CTGTAGTC	0.0608 (inactive)
ACTTTTCG	0.0288 (inactive)
GACTTGGA	-0.0172 (inactive)
AGAGTAGG	0.00327 (inactive)
AACAAATA	0.287 (inactive)
ACACGTCT	0.203 (inactive)
AATGTACC	0.192 (inactive)
AACATCTC	0.254 (inactive)
AAATGTAA	0.277 (inactive)
AAGATGTA	0.298 (inactive)
AAACATGG	0.321 (active)
AACAAGTG	0.334 (active)
ACTTCGAT	0.0903 (inactive)
GAATAGTC	-0.00141 (inactive)
AGGGCAAC	-0.0847 (inactive)
CGCAGAAC	-0.0278 (inactive)
CCTGTTAA	0.188 (inactive)
AAGTACAC	0.288 (inactive)
AGATCCAT	-0.0856 (inactive)
AGCGAGAC	-0.0966 (inactive)
CCTCTACG	-0.0999 (inactive)
GCAAGTAC	0.176 (inactive)

Sequence	PBM E-score
GAGGTTGC	-0.184 (inactive)
GCCTATCA	-0.108 (inactive)
AGACATCA	0.197 (inactive)
CGATGCTC	-0.13 (inactive)
ACAAGTTA	0.325 (active)
CCTACATA	0.153 (inactive)
GTGTGTAA	0.275 (inactive)
ATGTATCA	0.321 (active)
AACGCTGG	-0.0926 (inactive)
GACAACAA	0.342 (active)
ACGTGTAT	0.353 (active)
CAACAAGC	0.202 (inactive)
CACGTGTC	0.266 (inactive)
AAGAGTGC	0.0487 (inactive)
GACCTCAA	0.0301 (inactive)
CATCTTGC	0.0649 (inactive)
